Rows were chosen to be rich in hits. Some 19% of all compounds tested hit in one or more screens of this group.
TDP1 cell CPT: growth inhibition of DT40 Tdp1-/-;hTDP1 cells with camptothecin (screen for TDP1 inhibitors) | hit rate 12% among 420,000 | chicken DT40 Tdp1-/-;hTDP1 cells + 20 nM CPT, ATP luminescence, 48 h | Potency, µM (doses to about 46.2 µM), for inactives: top-dose activity change, negative = growth inhibition, actives largely listed as inhibitors; also: nearly all actives have a fitted effect of over 55% in size
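Chicken DT40 Tdp1-/- cells complemented with human TDP1, 400 cells/well, exposed to compounds plus 20 nM camptothecin for at least 48 h at 37 C; viability read as ATP content by CellTiter-Glo luminescence.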
DT40 TDP1 no CPT: qHTS for Inhibitors of human tyrosyl-DNA phosphodiesterase 1 (TDP1): qHTS in cells in absence of CPT; hit rate 15% among 420,000; Potency, µM (titrated, usually from 46.2 µM), for inactives: at the top dose activity change, negative = growth inhibition, most hits filed as inhibitors; DT40 Tdp1-/- hTDP1 cells, no CPT, ATP luminescence, 48 h; also: nearly all actives have a fitted effect of over 55% in size
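DT40 Tdp1-/-;hTDP1 cells, no CPT (DMSO vehicle only), 400 cells/well; compounds pin-transferred; ≥48 hr, 37 °C; CellTiter-Glo 30 min RT dark, luminescence read.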
KB-V1 MDR tox: KB-V1 MDR subline cytotoxicity; KB-V1 MDR cells viability, CellTiter-Glo, 72 h; Potency, µM (highest dose often 46.1 µM), hits mostly cytotoxic; hit rate 3.4% among 400,000; also: nearly all actives have a fitted effect of over 60% in size
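Following 72 h at 37 degrees C with compound, KB-V1 cell viability was read by CellTiter-Glo luminescence, medium being phenol-red-free DMEM plus 10% FBS; concentration-response parameters came from normalized, curve-fitted qHTS data.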
HT1080 IDH1KD tx: HT-1080 IDH1 knockdown cell toxicity (counter line). HT-1080 IDH1 knockdown viability, ATP luminescence, 48 h. Potency, µM (titrated, usually from 46.1 µM), for inactives: at the highest dose activity, negative = toxicity, usual class: cytotoxic. hit rate 2% among 360,000;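 also: 0% = DMSO wells and -100% = cell-free medium wells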
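Viability of IDH1-knockdown HT-1080 fibrosarcoma cells was assessed by CellTiter-Glo after 48 h at 37 °C with titrated compound; concentration-effect curves were classified by fit quality and response size.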
KB-3-1 cytotox: KB-3-1 parental cell cytotoxicity; hit rate 1.4% among 400,000; KB-3-1 viability, CellTiter-Glo ATP luminescence, 72 h; Potency, µM (doses to about 46.1 µM), most hits filed as cytotoxic; AID 1347075; also: nearly all actives have a fitted effect of over 60% in size
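Parental KB-3-1 adenocarcinoma cells in phenol-red-free DMEM with 10% FBS were pin-treated with compounds at several concentrations, incubated 72 h at 37 °C, and viability read by CellTiter-Glo luminescence; concentration-effect curves were fitted after normalization.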
HT1080-NT tox: kills 2HG-producing HT-1080-NT fibrosarcoma cells; HT-1080-NT fibrosarcoma viability, CellTiter-Glo ATP luminescence, 48 h; Potency, µM (top dose mostly 46.1 µM), without a hit: top-dose activity, negative = less viability, hits mostly cytotoxic; hit rate 1.6% among 360,000; AID 686970;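 also: NT is the 2HG producing partner of a matched IDH1 knockdown line; 0% = DMSO-treated cells and -100% = media-only wells without cells; nearly all actives have a fitted effect of over 55% in size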
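Luminescent CellTiter-Glo readout after 48 hours of compound exposure at 37 degrees C defined viability of HT-1080-NT cells. Activity was normalized to DMSO wells and cell-free media wells; concentration-response curves were fitted and assigned curve classes.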
Starred values were filed as active, the others as inactive; i = inactive; ? = inconclusive; . = no result shown; ! = a repeat was not active; [ ] = remark or other dose. Calls follow the shape of the dose curve; as a rule, active = well fitted curve in the direction sought with a large enough effect; inconclusive = small, poorly fitted or top-dose-only effect, or another doubt; inactive = no such curve, though single readings can be large; an effect the other way counts as inactive or inconclusive. Unless noted, % is scaled to controls: 0 for no effect and ±100 for the full control effect; potency is read from the fitted curve at half-maximal effect.

SMILES	TDP1 cell CPT	DT40 TDP1 no CPT	KB-V1 MDR tox	HT1080 IDH1KD tx	KB-3-1 cytotox	HT1080-NT tox
O=C(Nc1cccc(S(=O)(=O)N2CCCCC2)c1)c1ccc(OCC2CCCO2)cc1 (stereo not drawn)	21µM*	16µM*	8.2µM*	-11%	i	-12%
CC(C)(C)OC(=O)NCCc1nc(NC(=O)OCc2ccccc2)sc1C(=O)O	12%	9%	i	2%	i	7%
COc1ccc(OC)c(CN2CCN(C(=O)c3ccc(F)cc3)CC2)c1	-2%	-2%	i	3%	i	11%
CCc1ccccc1NC(=O)N1CCc2cc(OC)c(OC)cc2C1CC(=O)OC (stereo not drawn)	?	18µM*	.	.	.	.
CC(C)NC(=O)CN1C(=O)C(=O)c2ccccc21	-25%	-14%	i	2%	i	0%
CCOC(=O)c1cc(C#N)c(SC)nc1-c1ccccc1	?	?	?	-3%	i	-6%
Cc1ccc(C(=O)OCC(=O)N2CCC(C)CC2)cc1S(=O)(=O)N1CCOCC1	-25%	-29%	i	1%	i	-1%
Cc1ccccc1-c1nc(-c2ccc(Br)o2)no1	26%	5%	i	0%	i	-1%
O=C(Nc1ccccc1F)NC1CCN(Cc2nnnn2Cc2ccc(F)cc2)CC1	-2%	-7%	15µM*	4%	i	4%
O=C1N(Cc2ccccc2Cl)c2ccccc2C1(O)c1c[nH]c2ccccc12 (stereo not drawn)	16µM*	?	?	.	i	.
Cc1cc(C)cc(NC(=O)c2ccc3c(c2)nnn3C2CCCC2)c1	1.3µM*	1.5µM*	?	.	?	.
O=S(=O)(c1ccccc1C(F)(F)F)N1CCC(n2cnc3ccccc32)CC1	?	?	9.2µM*	-5%	i	1%
CN1CCN(c2oc(/C=C/c3ccccc3)nc2C#N)CC1	16%	17%	i	27%	i	10%
Cc1nn(-c2ccccc2)c2sc(C(=O)N(CC(=O)NC3CCCC3)Cc3ccco3)cc12	?	16µM*	?	?	?	?
CC(=O)Nc1ccccc1C(=O)C(=O)Nc1cccc(C(=O)N2CC(C)CC(C)C2)c1 (stereo not drawn)	?	?	?	?	?	-22%
CC(/C=N/Nc1nnc2c(n1)[nH]c1ccccc12)=C\c1ccco1	26µM*	?	i	-1%	i	7%
CCOC(=O)[C@]12CCCC=C1N(Cc1ccc3c(c1)OCO3)C(=O)[C@H](CC(=O)NCCCCc1ccccc1)C2	?	21µM*	?	12µM*	?	?
CCCc1nc2oc3cc(OC)ccc3c(=O)c2c(=O)n1CCc1ccccc1	21µM*	23µM*	i	18%	i	1%
Cc1nn(-c2ccc(N3CCOCC3)nn2)c(C)c1CCC(=O)N1CCN(C)CC1	0%	1%	i	20%	i	8%
O=C(Nc1ccccc1Cl)N(Cc1nc2ccccc2c(=O)[nH]1)Cc1cccs1	?	?	?	-1%	i	-14%
COc1ccc(CNc2nc3c(-c4ccccc4)nnn3c3ccccc23)cc1	?	?	i	.	i	.
COc1ccc(NC(=O)c2nnn(Cc3ccc(SC)cc3)c2N)c(OC)c1	18%	-14%	i	-16%	i	-1%
Cc1c(C(=O)Nc2ccc(Nc3ccccc3)cc2)cccc1[N+](=O)[O-]	9.2µM*	8.2µM*	i	-17%	i	-19%
CCc1nc2ccc(C(=O)Nc3ccc(OC)c(OC)c3)cn2c1N(C)Cc1cccs1	?	?	i	8%	i	10%
CN(C)/C(Cn1cncn1)=C1/N=C(c2c(F)cccc2F)OC1=O	5%	-17%	i	-2%	i	3%
SMILES	TDP1 cell CPT	DT40 TDP1 no CPT	KB-V1 MDR tox	HT1080 IDH1KD tx	KB-3-1 cytotox	HT1080-NT tox
CC1(c2ccc(Cl)cc2)NC(=O)N(CC(=O)N2CCc3ccccc32)C1=O (stereo not drawn)	26µM*	?	?	-9%	i	-1%
O=C(c1ccccc1)c1ccc2nc(N3CCN(c4ccccc4)CC3)c3nncn3c2c1	4.6µM*	6.5µM*	i	.	i	.
Cc1cccc(NS(=O)(=O)c2ccc3c(c2)CC(C)N3C(=O)C2CCC2)c1C (stereo not drawn)	?	18µM*	?	.	23µM*	.
CCOC(=O)C[C@@H]1OC[C@H](C(C)C)N1S(=O)(=O)c1ccc(C)cc1	?	?	i	0%	i	7%
CCCOc1ccc(C(=O)Nc2ccc(N3CCOCC3)cc2N2CCOCC2)cc1OCC	?	21µM*	i	-2%	i	10%
Cc1ccccc1OCCCSc1nc2ccccc2[nH]1	?	16µM*	12µM*	-24%	?	-19%
O=C(NCCOc1ccc(F)cc1)C1CCC(=O)N(Cc2ccc(Cl)cc2)C1 (stereo not drawn)	?	?	i	1%	i	1%
Cc1ccccc1CNC(=O)c1ccc(-n2c(C)cc3c2CCCC3)cc1	?	?	i	.	i	.
COc1ccc(-c2nc(-n3c(C)c(C(C)=O)c(C(C)=O)c3C)sc2C)cc1	21µM*	23µM*	i	-2%	i	0%
O=C(c1[nH]c(C(F)(F)F)nc1-c1ccccc1)N1CCN(c2c(Cl)cncc2Cl)CC1	?	?	i	-14%	i	-14%
CCOc1c(Cl)cc(/C=C/C(=O)N(CC)CC(=O)Nc2ccc(NC(C)=O)cc2)cc1OC	8%	?	?	2%	i	4%
CC(C)C[C@H](NC(=O)c1[nH]cnc1C(=O)N[C@@H](C)C(=O)OC(C)(C)C)C(=O)OCc1ccccc1	?	16µM*	i	?	?	?
COc1ccc(S(=O)(=O)n2nc(-c3ccco3)nc2NCc2ccc(C(C)C)cc2)cc1	18µM*	23µM*	i	.	i	.
CCN1CCN(c2nc3ccccc3n3cnnc23)CC1	-7%	-22%	i	-3%	i	-1%
CCCCN(CC)C(=O)c1nn(C)c2c1CSc1ccccc1-2	?	23µM*	.	.	.	.
Fc1ccc(-c2nc3n(n2)Cc2ccccc2-3)cc1	-24%	?	?	15µM*	?	26µM*
